In PubChem BioAssay (NCATS) one finds activity change, negative = inhibition, outcome and Potency data, which are given here for 14 compounds.

Test [1] is described as follows: NFAT Signaling Pathway (AID 444; active = well fitted curve in either direction with a large enough effect, not every such curve was filed as active;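 note: carbachol stimulus at about its EC50 of 1 µM final; % is set by controls: 0 for no effect and ±100 for the full control effect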). The following applies: Jurkat NFAT-bla M1, carbachol, beta-lactamase ratio, 5 h; at 17.2 µM (top of the series) unless noted. The essentials:
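Jurkat cells carrying an NFAT-driven β-lactamase reporter and co-transfected muscarinic M1 receptor were treated with compound plus carbachol (1 uM final, an EC50 level) for 5 h at 37 °C. CCF4 loading followed for 1 h at RT; 460/530 nm ratio gave %activity.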

Test [2] in a line: Stat Signaling Pathway (AID 446; active = well fitted curve in either direction with a large enough effect, not every such curve was filed as active;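 note: ME-180 cervical cancer cells given 40 pM IL-6 alongside compound; SIE-controlled beta-lactamase reporter measured as 460/530 nm FRET emission ratio; % is set by controls: 0 for no effect and ±100 for the full control effect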). Summed up:
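Emission at 460 and 530 nm (excitation 405 nm) reports SIE-controlled beta-lactamase in ME-180 cells. Cells received compound with 40 pM IL-6 for 5 hrs at 37 C; data scaled between 300 pM IL-6 and 125 nM JAK-inhibitor controls.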

The target of test [3] is Cytochrome P450 2D6 (Homo sapiens) (UniProt P10635). Put plainly: qHTS Assay for Inhibitors and Substrates of Cytochrome P450 2D6 (AID 891). Note: potency is the fitted concentration of half-maximal effect; nearly all actives have a fitted effect of over 60% in size. Summed up: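 Luminescent read-out of luciferin formed by 5 nM human CYP2D6 demethylating 30 uM Luciferin-ME EGE (Km level) over 60 min at room temperature after NADPH regeneration addition. Data normalized to full inhibition by 1.43 uM quinidine.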
Cytochrome P450 2D6 (Homo sapiens), sequence (P10635 whole entry, looked up): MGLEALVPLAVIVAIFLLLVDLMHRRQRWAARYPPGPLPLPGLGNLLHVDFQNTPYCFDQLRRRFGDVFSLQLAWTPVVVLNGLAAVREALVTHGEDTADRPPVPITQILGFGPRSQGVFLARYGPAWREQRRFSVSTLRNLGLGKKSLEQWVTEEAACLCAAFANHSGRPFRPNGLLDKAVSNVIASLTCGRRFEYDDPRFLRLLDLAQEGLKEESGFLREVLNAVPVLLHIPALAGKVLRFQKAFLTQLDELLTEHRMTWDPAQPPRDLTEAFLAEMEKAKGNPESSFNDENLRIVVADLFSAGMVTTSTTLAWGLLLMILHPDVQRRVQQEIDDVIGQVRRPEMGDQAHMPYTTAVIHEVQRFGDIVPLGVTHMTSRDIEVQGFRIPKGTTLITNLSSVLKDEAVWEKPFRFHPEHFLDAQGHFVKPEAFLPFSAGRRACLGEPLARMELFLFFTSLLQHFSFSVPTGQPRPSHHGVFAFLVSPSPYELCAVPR
On the technique in general: qHTS replaces the single test concentration by a dilution series.

Test [4] is described as follows: S16 Schwann cell viability assay (CellTiter-Glo assay) (AID 624031).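 Note: native untransfected S16 rat Schwann cells; plate controls were DMSO-treated cells for no effect and cell-free wells for full effect; nearly all actives have a fitted effect of over 70% in size.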 The essentials: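 Counter-screen for cytotoxicity: parental S16 rat Schwann cells lacking the PMP22 reporters, treated 24 h with compound, viability from cellular ATP by CellTiter-Glo luminescence, normalized to DMSO (0%) and no-cell wells.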
Test [5] deals with 7G8. Put plainly: qHTS profiling for inhibitors of Plasmodium falciparum proliferation (AID 504749). Note: nearly all actives have a fitted effect of over 60% in size. Note: potency is the fitted concentration of half-maximal effect. The following applies: P. falciparum in erythrocytes, SYBR Green DNA, 72 h; series mostly up to 12.8 µM. Summed up: (§1)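 Fluorescence of SYBR Green-bound parasite DNA, read at 485/535 nm, served as the growth measure. Infected erythrocytes were cultured with compound 72 h; artemisinin (0.29 uM) and DMSO wells defined the normalization range.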

The test system of test [6] is GB4. The description is as above. The note with it: P. falciparum in erythrocytes, SYBR Green DNA, 72 h; series mostly up to 12.8 µM. The essentials:
as §1

Test [7] deals with ICS. The description is as above. The note with it: P. falciparum in erythrocytes, SYBR Green DNA, 72 h; series mostly up to 12.8 µM. Summed up: as §1
Test [8] deals with W2. Described as above. The following applies: P. falciparum in erythrocytes, SYBR Green DNA, 72 h; series mostly up to 12.8 µM. Summed up: as §1
Test [9] concerns the target Cytochrome P450 3A4 (Homo sapiens) (UniProt P08684). Kind of test: qHTS Assay for Inhibitors and Substrates of Cytochrome P450 3A4 (AID 884). Note: potency is the fitted concentration of half-maximal effect; nearly all actives have a fitted effect of over 50% in size. The essentials: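 Luminescent readout of luciferin produced by CYP3A4 (20 nM) dealkylation of Luciferin-PPXE, 25 uM (its KM). NADPH-driven reaction ran 60 min at RT after 10 min compound preincubation; data scaled to 57 uM ketoconazole as 100% inhibition.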

Test [10] shares this target. Put plainly: qHTS Assay for Activators of Cytochrome P450 3A4 (AID 885). Note: nearly all actives have a fitted effect of over 65% in size. The essentials:
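Activators are scored by enhanced luminescence from CYP3A4 conversion of luciferin-PPXE (25uM, equal to KM) to luciferin, after 60 min at RT with an NADPH-regenerating system.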

Test [11] in a line: Confirmation and Secondary Assay for Modulators of Hemoglobin Beta Chain Splicing at IVS2 654 locus (AID 910).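 Note: per-well total GFP intensity by laser scanning cytometry after 2-day treatment; % of control where 0% means no effect.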 The essentials: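 HeLa cells stably carrying EGFP interrupted by mutant beta-globin IVS2-654 intron (CMV-driven) were treated with compound for 2 days at 37C; corrected splicing was scored as total peak GFP intensity per well (488 nm excitation, 500-520 nm emission).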

Test [12] in a line: Confirmation and Secondary Assay for Modulators of Hemoglobin Beta Chain Splicing at IVS2 705 locus (AID 930).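 Note: HeLa cells stably expressing the EGFP-705 splicing reporter; GFP fluorescence per well restored by corrected splicing of the IVS2-705 intron in EGFP; % of control where 0% means no effect.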 Summed up: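 First, HeLa EGFP-705 cells are seeded at 500/well in Optimem with 2% FCS and left overnight. Next, compound or DMSO is added for 2 days. Finally wells are laser-scanned and total peak GFP intensity scored.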
The test system of test [13] is CP203. Kind of test: qHTS profiling for inhibitors of Plasmodium falciparum proliferation (AID 504749). Note: nearly all actives have a fitted effect of over 60% in size. Note: potency is the fitted concentration of half-maximal effect. The note with it: P. falciparum in erythrocytes, SYBR Green DNA, 72 h; series mostly up to 12.8 µM. The essentials: as §1
The subject of test [14] is CP260. The test is described as above. The following applies: P. falciparum in erythrocytes, SYBR Green DNA, 72 h; series mostly up to 12.8 µM. The essentials: as §1
Test [15] has as its system CP335. Described as above. The following applies: P. falciparum in erythrocytes, SYBR Green DNA, 72 h; series mostly up to 12.8 µM. The essentials: as §1
Test [16] deals with DFO2036. The test is described as above. The following applies: P. falciparum in erythrocytes, SYBR Green DNA, 72 h; series mostly up to 12.8 µM. The essentials: as §1
A short description of test [17]: S16 Schwann cell PMP22 intronic element firefly luciferase assay (AID 624032).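 Note: plate controls were DMSO for no effect and PTC124 positive control mean for full effect; nearly all actives have a fitted effect of over 30% in size.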 Summed up:
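Rat S16 Schwann cells stably carrying a PMP22 intronic element-driven Fluc reporter were seeded overnight, then exposed to compounds for 24 h at 37 °C. Luminescence was normalized to PTC124 (positive control) and DMSO (0% activity).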

The subject of test [18] is CP215. Kind of test: qHTS profiling for inhibitors of Plasmodium falciparum proliferation (AID 504749). Note: nearly all actives have a fitted effect of over 60% in size. Note: potency is the fitted concentration of half-maximal effect. The note with it: P. falciparum in erythrocytes, SYBR Green DNA, 72 h; series mostly up to 12.8 µM. The essentials: as §1
Test [19] relates to DIV17. The test is described as above. The note with it: P. falciparum in erythrocytes, SYBR Green DNA, 72 h; series mostly up to 12.8 µM. The essentials: as §1

Values joined by “and” are separate entries in the source; they are usually repeats but may differ in a detail not shown here. Equal values may be shown once. A number with no mark means an inactive call. Records with an inconclusive call do not appear. Active and inactive are the calls of the source. Unless noted, calls come from the whole dose curve; as a rule, active = well fitted curve in the direction sought with a large enough effect; inconclusive = small, poorly fitted or top-dose-only effect, or another doubt; inactive = no such curve, though single readings can be large; an effect the other way counts as inactive or inconclusive.

Cytochrome P450 3A4 (Homo sapiens), sequence (P08684 whole entry, looked up): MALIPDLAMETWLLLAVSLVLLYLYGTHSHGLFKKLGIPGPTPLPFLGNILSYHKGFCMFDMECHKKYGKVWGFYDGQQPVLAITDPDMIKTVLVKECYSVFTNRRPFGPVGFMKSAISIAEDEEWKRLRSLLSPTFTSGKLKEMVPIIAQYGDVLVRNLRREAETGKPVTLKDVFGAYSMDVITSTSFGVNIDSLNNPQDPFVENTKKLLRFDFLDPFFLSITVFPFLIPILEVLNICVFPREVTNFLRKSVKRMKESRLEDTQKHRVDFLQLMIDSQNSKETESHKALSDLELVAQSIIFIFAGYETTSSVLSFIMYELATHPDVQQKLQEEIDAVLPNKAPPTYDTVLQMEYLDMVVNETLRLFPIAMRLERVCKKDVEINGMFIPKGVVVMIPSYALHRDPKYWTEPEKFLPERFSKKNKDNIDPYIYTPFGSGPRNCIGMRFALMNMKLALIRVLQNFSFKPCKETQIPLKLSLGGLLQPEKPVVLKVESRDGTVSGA

On to `C[N+](C)(CCCOc1ccccc1)c1ccccc1`, for which the activity change, negative = inhibition in test [1] was -17.9%. Moreover, the result in test [2] was inactive. Further, in test [3], the Potency is 0.0158 µM (active).
Regarding `COC(=O)[C@@H]1[C@@H]2C[C@H]3c4[nH]c5cc(OC)ccc5c4CCN3C[C@@H]2C[C@H](OC(=O)/C=C\c2cc(OC)c(OC)c(OC)c2)[C@H]1OC`, in test [1], the activity change, negative = inhibition was 0.402%. The call in test [2] and in test [4] was inactive. Moreover, the Potency in test [5] was 3.16 µM (active); in [6] it was 5.1 µM (active); in [7], 4.47 µM (active); in [8], 1.81 µM (active).
As for `COc1ccc(-c2cc(=O)c3c(O)cc(O)cc3o2)cc1`, the Potency in [9] was 2.51 µM (active) and 7.94 µM (active) and 3.16 µM (active). The Potency entry in test [10], in [11] and in test [12] was “inactive” in each case.
Consider `c1ccc(CNc2ncnc3nc[nH]c23)cc1`, for which the activity change, negative = inhibition in test [1] is 7.66%. Also, the compound was called inactive in test [2].
As to `CCO[C@H]1O[C@@H]([C@H](COCc2ccccc2)OCc2ccccc2)[C@@H](OCc2ccccc2)[C@H]1O`, the activity change, negative = inhibition in test [1] was -29.7%. Moreover, the compound was called inactive in test [2] and in [4]. The Potency result in [13], in test [14], in test [15] and in [16] was “inactive” throughout.
For the compound `O=C(O)COCCN1CCN([C@@H](c2ccccc2)c2ccc(Cl)cc2)CC1`, the result in test [2] and in [4] was inactive. Also, the Potency entry in test [17], in [13], in [18], in test [14] and in [15] was “inactive” in each case. The Potency in test [8] was 4.55 µM (active).
As for `CCCC(=O)Nc1ncnc2c1ncn2[C@@H]1O[C@H]2COP(=O)(O)O[C@@H]2[C@@H]1OC(=O)CCC`, the activity change, negative = inhibition in test [1] was 16.7%. Further, the outcome in [2] was inactive.
As to `CS(=O)(=O)Nc1cccc(-c2nc(Nc3ccc(F)cc3)c3ccccc3n2)c1`, the Potency in test [9] was 6.31 µM (active). Moreover, the Potency entry in test [11] and in test [12] was “inactive” in each case.
In the case of `O=c1cc(-c2ccc(O)cc2)oc2c([C@H]3O[C@@H](CO)[C@@H](O)[C@@H](O)[C@@H]3O)c(O)cc(O)c12`, the activity change, negative = inhibition in test [1] was 2.91%. In addition, the compound was called inactive in [2].
As to `CC1=C(C(=O)O)N2C(=O)[C@@H](NC(=O)[C@@H](N)c3ccc(O)cc3)[C@@H]2SC1`, in test [1], the activity change, negative = inhibition was -8.2%. Also, the compound was called inactive in [2] and in test [4]. The Potency result in [17], in [5], in [13], in [18], in test [14] and in test [15] was “inactive” each time. Besides, the Potency entry in test [19], in [6], in [7] and in test [8] was “inactive” throughout.
With `CC(C)(C)NC(=O)[C@@H]1C[C@H]2CCCC[C@@H]2CN1C[C@H](O)[C@H](Cc1ccccc1)NC(=O)[C@@H](CC(N)=O)NC(=O)c1ccc2ccccc2n1`, the activity change, negative = inhibition in [1] was -14.7%.
Turning to `COC(=O)C1=C(C)NC(C)=C(C(=O)OCCN(C)Cc2ccccc2)[C@H]1c1cccc([N+](=O)[O-])c1`, in test [2], the compound was called inactive.
Regarding `CN1CCO[C@H](c2ccccc2)c2ccccc2C1`, the result in test [2] and in [4] was inactive. Also, the Potency entry in test [5], in test [18], in test [14] and in [7] was “inactive” in each case. Further, the Potency in [8] is 2.03 µM (active).
As for `COc1cc2nc(N3CCN(C(=O)[C@@H]4COc5ccccc5O4)CC3)nc(N)c2cc1OC`, the compound was called inactive in [2] and in test [4]. For the same compound, the Potency entry in test [17] and in [18] was “inactive” throughout. For the same compound, the Potency is 7.08 µM (active) in test [5], 6.75 µM (active) in [19] and 5.36 µM (active) in test [8].
